Experiment in all cases: DAPPL (digital affinity profiling via proximity ligation, sequencing); 10 mM Tris-HCl pH 7.5, 50 mM NaCl, 1 mM DTT, 4% glycerol, room temperature, 30 min; GST-TFs on glutathione beads, 16-mer random dsDNA library, 0.1% formaldehyde crosslink after washing; high values mean tight binding
The target of assay [1] is T1, FEV (Homo sapiens, UniProt Q99581 1-238).
T1 sequence: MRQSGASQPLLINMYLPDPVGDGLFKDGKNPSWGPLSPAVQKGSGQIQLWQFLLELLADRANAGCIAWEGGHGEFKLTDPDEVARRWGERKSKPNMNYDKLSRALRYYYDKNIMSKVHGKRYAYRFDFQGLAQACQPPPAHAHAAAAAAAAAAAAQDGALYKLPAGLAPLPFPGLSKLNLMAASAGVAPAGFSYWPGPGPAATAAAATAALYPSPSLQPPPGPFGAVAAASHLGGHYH
Conditions: protein: recombinant; tags: N-terminal GST; dsDNA, one strand shown. In outline:
(§1)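 Yeast served to express human transcription factors as GST fusions, which were then captured on glutathione beads and labelled with DNA barcodes. Pooled with a tag-only sample, they were incubated with 200 nmole of a 16-mer random double-stranded DNA library for 30 min at room temperature in Tris/NaCl/DTT/glycerol buffer, washed, crosslinked with 0.1% formaldehyde, ligated by proximity, amplified by PCR and sequenced. Dividing each hexamer's read frequency for a factor by its frequency for the tag-only sample gives the binding signal.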

In assay [2] the target is ETV5 (Homo sapiens, UniProt P41161 1-510). The settings on record: protein: recombinant; tags: N-terminal GST; dsDNA, one strand shown. In outline:
as §1

Assay [3] has as its target HSF1 (Homo sapiens, UniProt Q00613 1-529). Conditions: protein: recombinant; tags: N-terminal GST; chain copies: 3; dsDNA, one strand shown. Summed up:
as §1

Assay [4] has as its target T2, SPIC (Homo sapiens, UniProt Q8N5J4 1-248).
T2 sequence: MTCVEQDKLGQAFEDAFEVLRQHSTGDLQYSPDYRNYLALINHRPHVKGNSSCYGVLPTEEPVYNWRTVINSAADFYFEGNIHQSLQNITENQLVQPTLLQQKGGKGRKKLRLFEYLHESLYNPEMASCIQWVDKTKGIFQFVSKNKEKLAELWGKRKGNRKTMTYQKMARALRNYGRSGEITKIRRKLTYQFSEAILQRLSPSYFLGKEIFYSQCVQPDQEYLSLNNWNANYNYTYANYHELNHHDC
The settings on record: protein: recombinant; tags: N-terminal GST; dsDNA, one strand shown. Summed up:
as §1

For assay [5], the target named is ELF4 (Homo sapiens, UniProt Q99607 1-663). Conditions: protein: recombinant; tags: N-terminal GST; dsDNA, one strand shown. In outline:
as §1

For assay [6], the target named is T3, ELK4 (Homo sapiens, UniProt P28324-2 1-405).
T3 sequence: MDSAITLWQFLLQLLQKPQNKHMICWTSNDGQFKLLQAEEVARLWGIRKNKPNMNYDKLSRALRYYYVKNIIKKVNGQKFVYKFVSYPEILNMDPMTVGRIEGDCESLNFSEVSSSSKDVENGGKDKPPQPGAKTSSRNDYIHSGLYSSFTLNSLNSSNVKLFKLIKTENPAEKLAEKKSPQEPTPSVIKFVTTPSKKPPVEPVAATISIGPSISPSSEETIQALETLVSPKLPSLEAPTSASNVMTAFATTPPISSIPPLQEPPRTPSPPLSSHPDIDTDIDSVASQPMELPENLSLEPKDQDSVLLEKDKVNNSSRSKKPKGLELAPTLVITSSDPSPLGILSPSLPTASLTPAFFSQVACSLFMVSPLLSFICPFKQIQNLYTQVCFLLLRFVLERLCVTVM
Conditions: protein: recombinant; tags: N-terminal GST; dsDNA, one strand shown. In outline:
as §1

The target of assay [7] is T4, ETV2 (Homo sapiens, UniProt O00321 1-342).
T4 sequence: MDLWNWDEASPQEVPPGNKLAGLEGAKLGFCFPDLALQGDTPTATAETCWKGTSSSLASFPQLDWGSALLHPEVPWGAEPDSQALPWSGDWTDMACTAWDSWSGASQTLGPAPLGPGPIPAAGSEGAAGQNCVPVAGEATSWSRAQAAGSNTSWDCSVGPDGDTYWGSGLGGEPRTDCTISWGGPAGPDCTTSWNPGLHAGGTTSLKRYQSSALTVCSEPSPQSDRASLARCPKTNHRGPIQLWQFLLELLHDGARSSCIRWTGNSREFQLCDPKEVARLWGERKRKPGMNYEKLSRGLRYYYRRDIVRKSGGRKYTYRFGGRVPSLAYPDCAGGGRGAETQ
The settings on record: protein: recombinant; tags: N-terminal GST; dsDNA, one strand shown. In outline: as §1

Assay [8] deals with T5, ELF3 (Homo sapiens, UniProt P78545 1-371).
T5 sequence: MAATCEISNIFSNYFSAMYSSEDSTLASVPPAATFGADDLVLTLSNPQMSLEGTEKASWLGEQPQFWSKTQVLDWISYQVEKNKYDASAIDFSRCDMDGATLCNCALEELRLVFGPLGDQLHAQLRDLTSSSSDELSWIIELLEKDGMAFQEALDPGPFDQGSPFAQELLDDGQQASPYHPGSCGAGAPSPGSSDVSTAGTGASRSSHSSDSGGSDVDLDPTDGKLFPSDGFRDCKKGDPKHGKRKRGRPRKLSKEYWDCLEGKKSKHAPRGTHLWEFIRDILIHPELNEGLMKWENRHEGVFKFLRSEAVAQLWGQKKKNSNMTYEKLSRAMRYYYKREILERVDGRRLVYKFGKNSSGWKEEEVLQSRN
Conditions: protein: recombinant; tags: N-terminal GST; dsDNA, one strand shown. Summed up: as §1

Assay [9] has as its target CRX (Homo sapiens, UniProt O43186 1-299). The settings on record: protein: recombinant; tags: N-terminal GST; dsDNA, one strand shown. In outline:
as §1

Assay [10] addresses ETV1 (Homo sapiens, UniProt P50549 1-477). Conditions: protein: recombinant; tags: N-terminal GST; dsDNA, one strand shown. In outline: as §1

Chain of ETV5 (P41161 whole entry): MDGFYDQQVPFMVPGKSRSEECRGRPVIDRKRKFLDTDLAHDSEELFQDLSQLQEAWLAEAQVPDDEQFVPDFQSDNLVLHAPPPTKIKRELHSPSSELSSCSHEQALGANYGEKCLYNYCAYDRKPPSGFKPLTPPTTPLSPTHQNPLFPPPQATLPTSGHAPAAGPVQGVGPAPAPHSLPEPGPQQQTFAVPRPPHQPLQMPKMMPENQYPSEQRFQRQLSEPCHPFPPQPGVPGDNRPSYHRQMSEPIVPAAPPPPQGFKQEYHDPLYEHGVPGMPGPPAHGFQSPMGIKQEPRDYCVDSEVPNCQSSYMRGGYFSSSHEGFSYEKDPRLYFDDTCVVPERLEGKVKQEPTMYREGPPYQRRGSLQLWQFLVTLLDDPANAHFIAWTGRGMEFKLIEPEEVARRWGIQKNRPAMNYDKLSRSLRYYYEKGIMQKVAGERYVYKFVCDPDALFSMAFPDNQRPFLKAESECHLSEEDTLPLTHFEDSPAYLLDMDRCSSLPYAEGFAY
Chain of HSF1 (Q00613 whole entry): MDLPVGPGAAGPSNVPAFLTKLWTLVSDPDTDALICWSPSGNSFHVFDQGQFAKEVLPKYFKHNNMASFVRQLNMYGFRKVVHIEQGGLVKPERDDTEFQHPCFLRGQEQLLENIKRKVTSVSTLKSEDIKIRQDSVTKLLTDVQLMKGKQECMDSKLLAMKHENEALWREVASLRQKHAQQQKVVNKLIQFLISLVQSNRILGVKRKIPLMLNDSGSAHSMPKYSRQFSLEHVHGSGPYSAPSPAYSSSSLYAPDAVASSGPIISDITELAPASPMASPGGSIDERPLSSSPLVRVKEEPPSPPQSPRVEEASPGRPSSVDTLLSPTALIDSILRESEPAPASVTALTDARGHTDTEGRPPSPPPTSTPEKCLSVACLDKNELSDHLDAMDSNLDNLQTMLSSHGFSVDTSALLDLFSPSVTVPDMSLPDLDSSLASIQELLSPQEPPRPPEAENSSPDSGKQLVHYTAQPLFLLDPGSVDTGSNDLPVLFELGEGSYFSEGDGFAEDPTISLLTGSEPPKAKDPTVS
Chain of ETV1 (P50549 whole entry): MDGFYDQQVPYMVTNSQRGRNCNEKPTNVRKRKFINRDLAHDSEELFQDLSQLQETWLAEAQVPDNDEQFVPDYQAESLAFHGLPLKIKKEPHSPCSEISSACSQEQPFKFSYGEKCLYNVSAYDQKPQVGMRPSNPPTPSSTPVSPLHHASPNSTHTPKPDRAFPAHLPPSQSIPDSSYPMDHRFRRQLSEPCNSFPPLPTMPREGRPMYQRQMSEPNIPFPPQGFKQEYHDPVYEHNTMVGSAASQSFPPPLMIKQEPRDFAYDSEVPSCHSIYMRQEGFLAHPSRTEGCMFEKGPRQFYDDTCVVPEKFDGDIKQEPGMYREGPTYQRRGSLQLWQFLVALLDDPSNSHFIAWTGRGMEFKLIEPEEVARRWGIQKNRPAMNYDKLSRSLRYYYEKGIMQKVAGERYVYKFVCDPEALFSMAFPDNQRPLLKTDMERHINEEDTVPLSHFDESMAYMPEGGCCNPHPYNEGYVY
Chain of CRX (O43186 whole entry): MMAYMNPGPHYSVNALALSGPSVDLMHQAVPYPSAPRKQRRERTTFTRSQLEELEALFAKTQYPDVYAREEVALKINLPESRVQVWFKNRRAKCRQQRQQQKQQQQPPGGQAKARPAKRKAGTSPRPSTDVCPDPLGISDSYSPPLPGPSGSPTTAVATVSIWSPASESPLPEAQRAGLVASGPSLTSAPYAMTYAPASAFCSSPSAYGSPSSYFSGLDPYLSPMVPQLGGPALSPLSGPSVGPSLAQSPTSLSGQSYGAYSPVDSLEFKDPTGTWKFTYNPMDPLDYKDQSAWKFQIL
Chain of ELF4 (Q99607 whole entry): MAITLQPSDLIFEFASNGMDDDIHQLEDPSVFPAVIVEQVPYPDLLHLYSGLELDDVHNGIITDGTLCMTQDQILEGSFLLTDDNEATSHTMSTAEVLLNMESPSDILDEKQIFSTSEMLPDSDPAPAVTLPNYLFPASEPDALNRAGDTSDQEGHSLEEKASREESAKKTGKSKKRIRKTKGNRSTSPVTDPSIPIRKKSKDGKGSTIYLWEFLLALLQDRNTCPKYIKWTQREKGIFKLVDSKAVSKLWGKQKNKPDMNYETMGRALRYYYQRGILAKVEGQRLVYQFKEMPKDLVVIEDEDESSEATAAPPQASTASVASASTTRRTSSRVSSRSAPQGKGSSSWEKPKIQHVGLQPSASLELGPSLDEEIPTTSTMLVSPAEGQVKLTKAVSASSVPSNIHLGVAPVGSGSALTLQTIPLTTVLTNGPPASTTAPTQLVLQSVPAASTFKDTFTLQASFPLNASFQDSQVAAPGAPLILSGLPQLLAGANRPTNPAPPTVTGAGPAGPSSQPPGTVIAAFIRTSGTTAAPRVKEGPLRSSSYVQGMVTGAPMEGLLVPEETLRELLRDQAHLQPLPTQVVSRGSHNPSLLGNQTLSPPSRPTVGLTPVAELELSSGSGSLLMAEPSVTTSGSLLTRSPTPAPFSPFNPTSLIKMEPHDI

Regarding GTATAA, the binding signal in [1] is 1.01 fold enrichment (6-mer frequency, TF over GST control); in assay [2], 1.1 fold enrichment (6-mer frequency, TF over GST control); in assay [3], 1.16 fold enrichment (6-mer frequency, TF over GST control); in assay [4], 1.07 fold enrichment (6-mer frequency, TF over GST control); in [5], 1.05 fold enrichment (6-mer frequency, TF over GST control); in assay [6], 1.08 fold enrichment (6-mer frequency, TF over GST control). Also, the binding signal in [7] was 1.18 fold enrichment (6-mer frequency, TF over GST control); in assay [8], 1.14 fold enrichment (6-mer frequency, TF over GST control); in assay [9], 1.41 fold enrichment (6-mer frequency, TF over GST control); in assay [10], 1.14 fold enrichment (6-mer frequency, TF over GST control).
Take AAAAGG: the binding signal was 1.06 fold enrichment (6-mer frequency, TF over GST control) in [1]; 1.17 fold enrichment (6-mer frequency, TF over GST control) in assay [2]; 1.05 fold enrichment (6-mer frequency, TF over GST control) in [3]; 1.18 fold enrichment (6-mer frequency, TF over GST control) in assay [4]; 1.1 fold enrichment (6-mer frequency, TF over GST control) in assay [5]; 1 fold enrichment (6-mer frequency, TF over GST control) in [6]. Also, the binding signal was 1.12 fold enrichment (6-mer frequency, TF over GST control) in assay [7]; 1.2 fold enrichment (6-mer frequency, TF over GST control) in assay [8]; 1.04 fold enrichment (6-mer frequency, TF over GST control) in assay [9]; 1.19 fold enrichment (6-mer frequency, TF over GST control) in assay [10].
As to TACTAA, the binding signal in assay [1] is 1.16 fold enrichment (6-mer frequency, TF over GST control); in [2], 1.18 fold enrichment (6-mer frequency, TF over GST control); in [3], 1.51 fold enrichment (6-mer frequency, TF over GST control); in assay [4] it was 1.24 fold enrichment (6-mer frequency, TF over GST control); in assay [5] it was 1.32 fold enrichment (6-mer frequency, TF over GST control); in assay [6], 1.4 fold enrichment (6-mer frequency, TF over GST control). For the same sequence, the binding signal in assay [7] is 1.1 fold enrichment (6-mer frequency, TF over GST control); in assay [8] it was 1.27 fold enrichment (6-mer frequency, TF over GST control); in assay [9] it was 2.1 fold enrichment (6-mer frequency, TF over GST control); in assay [10], 1.29 fold enrichment (6-mer frequency, TF over GST control).
With ATTTGT, the binding signal in assay [1] is 1.34 fold enrichment (6-mer frequency, TF over GST control); in assay [2] it was 1.41 fold enrichment (6-mer frequency, TF over GST control); in assay [3], 1.33 fold enrichment (6-mer frequency, TF over GST control); in assay [4], 1.35 fold enrichment (6-mer frequency, TF over GST control); in assay [5], 1.32 fold enrichment (6-mer frequency, TF over GST control); in assay [6], 1.45 fold enrichment (6-mer frequency, TF over GST control). In addition, the binding signal was 1.44 fold enrichment (6-mer frequency, TF over GST control) in assay [7]; 1.41 fold enrichment (6-mer frequency, TF over GST control) in assay [8]; 1.58 fold enrichment (6-mer frequency, TF over GST control) in [9]; 1.23 fold enrichment (6-mer frequency, TF over GST control) in assay [10].
For TAGTCC, the binding signal in assay [1] was 1.07 fold enrichment (6-mer frequency, TF over GST control); in [2], 1.14 fold enrichment (6-mer frequency, TF over GST control); in assay [3], 1.21 fold enrichment (6-mer frequency, TF over GST control); in [4], 1.16 fold enrichment (6-mer frequency, TF over GST control); in assay [5], 1.07 fold enrichment (6-mer frequency, TF over GST control); in [6], 1.12 fold enrichment (6-mer frequency, TF over GST control). The binding signal was 1.21 fold enrichment (6-mer frequency, TF over GST control) in assay [7]; 1.13 fold enrichment (6-mer frequency, TF over GST control) in assay [8]; 1.38 fold enrichment (6-mer frequency, TF over GST control) in assay [9]; 1.1 fold enrichment (6-mer frequency, TF over GST control) in [10].
On to CATCTG, for which the binding signal is 1.33 fold enrichment (6-mer frequency, TF over GST control) in assay [1]; 1.2 fold enrichment (6-mer frequency, TF over GST control) in assay [2]; 1.25 fold enrichment (6-mer frequency, TF over GST control) in assay [3]; 1.28 fold enrichment (6-mer frequency, TF over GST control) in assay [4]; 1.25 fold enrichment (6-mer frequency, TF over GST control) in assay [5]; 1.39 fold enrichment (6-mer frequency, TF over GST control) in assay [6]. The binding signal is 1.16 fold enrichment (6-mer frequency, TF over GST control) in assay [7]; 1.37 fold enrichment (6-mer frequency, TF over GST control) in assay [8]; 1.15 fold enrichment (6-mer frequency, TF over GST control) in assay [9]; 1.31 fold enrichment (6-mer frequency, TF over GST control) in assay [10].
CGCTTA: the binding signal in assay [1] was 1.2 fold enrichment (6-mer frequency, TF over GST control); in [2] it was 1.29 fold enrichment (6-mer frequency, TF over GST control); in assay [3], 1.53 fold enrichment (6-mer frequency, TF over GST control); in assay [4], 1.22 fold enrichment (6-mer frequency, TF over GST control); in assay [5], 1.29 fold enrichment (6-mer frequency, TF over GST control); in assay [6], 1.32 fold enrichment (6-mer frequency, TF over GST control). The binding signal in assay [7] is 1.1 fold enrichment (6-mer frequency, TF over GST control); in assay [8] it was 1.29 fold enrichment (6-mer frequency, TF over GST control); in [9], 2.11 fold enrichment (6-mer frequency, TF over GST control); in [10] it was 1.24 fold enrichment (6-mer frequency, TF over GST control).
Regarding TTGTCC, the binding signal is 1.34 fold enrichment (6-mer frequency, TF over GST control) in assay [1]; 1.42 fold enrichment (6-mer frequency, TF over GST control) in assay [2]; 1.16 fold enrichment (6-mer frequency, TF over GST control) in [3]; 1.3 fold enrichment (6-mer frequency, TF over GST control) in assay [4]; 1.26 fold enrichment (6-mer frequency, TF over GST control) in assay [5]; 1.29 fold enrichment (6-mer frequency, TF over GST control) in assay [6]. In addition, the binding signal in assay [7] was 1.56 fold enrichment (6-mer frequency, TF over GST control); in [8] it was 1.24 fold enrichment (6-mer frequency, TF over GST control); in assay [9], 1.16 fold enrichment (6-mer frequency, TF over GST control); in [10], 1.23 fold enrichment (6-mer frequency, TF over GST control).
